# Screening results deposited in PubChem BioAssay by National Center for Advancing Translational Sciences (NCATS).
# A selection: hits, their analogues and other compounds. The true share with any hit is near 18%.
# HepG2 viability – counter-screen for TGF-b inhibitors: cytotoxicity in HepG2 cells. HepG2 CAGA-GFP viability, ATP luminescence, 18 h. Potency, µM (series often up to 46.1 µM), for inactives: at the top dose activity change, negative = cytotoxicity, actives largely listed as cytotoxic. actives 0.76% (n = 410,000); further: potency means the concentration at half of the fitted maximal effect
#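 CellTiter-Glo luminescence gave cytotoxicity after 18 hours at 37 degrees C. The cells were HepG2 CAGA-GFP in 1% FBS DMEM, stimulated with 500 pg/mL TGF-beta after compound addition. %Activity was normalised to no-cell wells (complete cell-killing) and DMSO (no toxicity), and curves were fitted and classified.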
# DT40 TDP1 CPT – DT40-hTDP1 cell growth loss with CPT. AID 686979. Potency, µM (highest dose often 46.2 µM), for inactives: at the top dose activity change, negative = growth inhibition, most hits filed as inhibitors. actives 12% (n = 420,000). chicken DT40 Tdp1-/-;hTDP1 cells + 20 nM CPT, ATP luminescence, 48 h; further: potency means the concentration at half of the fitted maximal effect; on the % scale 0 is the no-effect control and ±100 the full control effect; nearly all actives have a fitted effect of over 55% in size
#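 Chicken DT40 Tdp1-/- cells stably complemented with human TDP1 were seeded at 400 cells/well in medium containing 20 nM camptothecin, exposed to pin-transferred compounds, and grown at 37 °C for at least 48 hr. Viability was read as ATP luminescence.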
# TGFb SMAD3 inh – inhibitors of TGF-b signaling; HepG2 CAGA-GFP TGF-b/SMAD3 reporter, GFP fluorescence, 18 h; TGF-beta stimulated, 500 pg/mL final; Potency, µM (series often up to 46.1 µM), without a hit: at the top dose activity, negative = inhibition, usual class: inhibitors; actives 1.2% (n = 410,000); AID 588855; further: potency means the concentration at half of the fitted maximal effect; on the % scale 0 is the no-effect control and ±100 the full control effect; nearly all actives have a fitted effect of over 65% in size
#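 Per well, imaged GFP fluorescence of HEPG2 CAGA-GFP cells gives the signal; cells get compound, then TGF-beta (500 pg/mL final), 18 h at 37 degrees C; %Activity versus -TGF-beta and +DMSO controls.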
# TDP1 inh – blocks human tyrosyl-DNA phosphodiesterase 1. AID 485290. recombinant TDP1, AlphaScreen DNA substrate cleavage. actives 0.28% (n = 350,000). Potency, µM (series often up to 130 µM), for inactives: at the highest dose activity change, negative = inhibition, usual class: inhibitors; further: potency means the concentration at half of the fitted maximal effect; on the % scale 0 is the no-effect control and ±100 the full control effect; nearly all actives have a fitted effect of over 40% in size
# Target sequence (Q9NUW8 whole entry, looked up): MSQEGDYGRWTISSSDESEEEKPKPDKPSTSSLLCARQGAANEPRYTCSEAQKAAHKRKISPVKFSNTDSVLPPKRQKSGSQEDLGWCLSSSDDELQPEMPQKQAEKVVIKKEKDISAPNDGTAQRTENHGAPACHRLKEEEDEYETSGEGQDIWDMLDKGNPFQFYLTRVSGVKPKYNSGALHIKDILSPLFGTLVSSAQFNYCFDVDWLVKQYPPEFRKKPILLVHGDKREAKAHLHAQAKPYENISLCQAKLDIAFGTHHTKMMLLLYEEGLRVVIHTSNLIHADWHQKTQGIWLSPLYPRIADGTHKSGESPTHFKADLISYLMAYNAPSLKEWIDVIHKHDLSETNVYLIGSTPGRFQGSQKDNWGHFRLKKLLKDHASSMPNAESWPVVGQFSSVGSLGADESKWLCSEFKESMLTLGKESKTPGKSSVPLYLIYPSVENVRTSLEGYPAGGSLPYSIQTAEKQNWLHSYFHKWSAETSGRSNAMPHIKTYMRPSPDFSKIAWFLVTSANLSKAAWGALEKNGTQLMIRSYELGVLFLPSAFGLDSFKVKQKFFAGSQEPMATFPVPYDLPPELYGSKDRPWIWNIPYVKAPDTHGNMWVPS
#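 AlphaScreen read-out: signal falls as enzyme removes the 3' tyrosine-FITC from a 5'-biotinylated DNA oligo (15 nM, 5 min, RT). Enzyme was E. coli-made recombinant Tdp1 at 1 nM, exposed to compound for 15 min beforehand; beads 10 ug/ml, 10 min.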
# DT40 TDP1 no CPT – qHTS for Inhibitors of human tyrosyl-DNA phosphodiesterase 1 (TDP1): qHTS in cells in absence of CPT. DT40 Tdp1-/- hTDP1 cells, no CPT, ATP luminescence, 48 h. Potency, µM (top dose mostly 46.2 µM), without a hit: top-dose activity change, negative = growth inhibition, usual class: inhibitors. actives 15% (n = 420,000). AID 686978, 2013; further: potency means the concentration at half of the fitted maximal effect; on the % scale 0 is the no-effect control and ±100 the full control effect; nearly all actives have a fitted effect of over 55% in size
#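 Growth of hTDP1-complemented DT40 Tdp1-knockout cells is measured by ATP luminescence after at least 48 hr compound exposure at 37 °C, with DMSO substituting for the 20 nM CPT used in the parallel screen.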
# IL1B secr inh – blocks inflammasome-driven IL-1 beta release; THP-1 LPS/ATP IL-1B secretion, AlphaLISA, 16 h; hits give low values; actives 4.7% (n = 360,000); activity change, % at 57.5 µM; AID 743279; in the data active means activity change below about -50%; inconclusive means mostly about -30% to -49%; further: on the % scale 0 is the no-effect control and ±100 the full control effect
#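 THP-1 cells pretreated 1 hr with compounds (up to 57.5 uM final), then stimulated with LPS (250 ng/mL final) plus ATP (1.25 mM final); secreted IL-1B measured by AlphaLISA after 16 hr, decreased signal indicating inhibition.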
# Active calls of the source: *; i = inactive; u = inconclusive; x = no result given; [ ] = remark or other dose. Unless noted, the call rests on the fitted dose curve; in most records, active means well fitted curve in the direction sought with a large enough effect; inconclusive means small, poorly fitted or top-dose-only effect, or another doubt; inactive means no such curve, though single readings can be large; an effect the other way counts as inactive or inconclusive.
SMILES,HepG2 viability,DT40 TDP1 CPT,TGFb SMAD3 inh,TDP1 inh,DT40 TDP1 no CPT,IL1B secr inh
O=C(/C=C/c1cccs1)Nc1ccc(N2CCOCC2)c(S(=O)(=O)Nc2cc(Cl)ccc2Cl)c1,-3%,u,6%,3%,23µM*,-2
CCN(CC(=O)Nc1ccc2c(c1)OCCO2)C(=O)c1ccc(Cl)cc1Cl,-6%,u,-6%,x,u,-11
CS(=O)(=O)N(CC(=O)N1CCN(Cc2ccc3c(c2)OCO3)CC1)Cc1ccc(Cl)cc1,1%,11µM*,-10%,0%,u,-14
CCc1ccc(CN(Cc2cn[nH]c2-c2ccc(OC)cc2)C(=O)Nc2ccc(Br)cc2)cc1,-40%,23µM*,7.9µM*,0%,18µM*,x
Cc1csc(=Nc2ccc(S(=O)(=O)N3CCOCC3)cc2)n1Cc1ccco1,1%,23µM*,5%,8%,23µM*,-8
CNC(=O)CSc1ncnc2c1cnn2-c1ccccc1,6%,20%,3%,5%,9%,-22
COc1cccc(NC(C(=O)Nc2cccc(C(C)=O)c2)c2ccccc2)c1 (stereo not given),-7%,-24%,6%,-2%,u,8
CCCCC(=O)OC1CCC2C3CCc4cc(O)ccc4C3CCC12C (stereo not given),-30%,u,-5%,x,18µM*,1
O=C(/C=C/c1ccc(F)cc1)NC(=S)Nc1ccccc1,0%,u,13%,x,21µM*,u
CCn1c2ccccc2c2cc(NC(=O)c3coc(=O)c(Br)c3)ccc21,x,x,x,1%,x,x
COC(=O)c1ccc(C(=O)OC)c(NC(=O)COC(=O)C2CCC(C(C)(C)C)CC2)c1 (stereo not given),-2%,23µM*,-17%,2%,u,30
O=C1[C@H]2[C@H]3[C@H](O)[C@H](O)C/C(=N/OC[C@@H](O)COCc4ccco4)[C@@H]3CC[C@@H]2C(=O)N1Cc1ccc2c(c1)OCO2,x,x,x,9%[21 µM],x,x
CCCCNC(=O)Nc1nc2ccccc2s1,-3%,u,5%,3%,u,-78*
O=c1[nH]cnc2c1ccn2C1OC(CO)C(O)C1O (stereo not given),-44%,0.16µM*,u,x,0.15µM*,-13
N#CC1=CC2CN(Cc3ccccc3)C1C1C(=O)N(c3ccccc3)C(=O)C21 (stereo not given),-5%,u,0%,x,u,0
O=C(O)CSCC(=O)N1CCN(Cc2ccc3c(c2)OCO3)CC1,3%,2%,-2%,x,1%,21
N#CCSc1nnc2ccc3ccccc3n12,10%,1%,11%,2%,-13%,-6
CC(OC(=O)c1ccco1)C(=O)Nc1ncc(Cl)cc1Cl (stereo not given),-17%,0%,u,0%,2%,8
O=S(=O)(c1cccc(F)c1)N1CCN(Cc2ccc3c(c2)OCO3)CC1,-3%,-15%,1%,4%,-22%,2
CC(Cc1cccs1)NC(=O)Nc1ccc(F)cc1 (stereo not given),-20%,-14%,0%,0%,u,-21
COc1cccc2c1OCC(CN1CCN(CCC(C)C)C(CCO)C1)=C2 (stereo not given),-29%,22%,-3%,3%,-21%,10
COc1ccc(S(=O)(=O)N(CC(=O)NCc2ccncc2)c2cc(C)cc(C)c2)cc1OC,-4%,10%,-18%,x,0%,22
CS(=O)(=O)Nc1ccc(C2=NN(C(=O)c3ccccc3)C(c3cccs3)C2)cc1 (stereo not given),-6%,u,-8%,x,u,u
Cc1cccc(-n2ncc3c2CCCC3NC(=O)c2cccs2)c1C (stereo not given),2%,u,3%,x,18µM*,1
O=C1C(=O)N(c2nccs2)C(c2ccccc2F)/C1=C(\O)c1ccc2c(c1)OCCO2 (stereo not given),-58%,u,u,5%,16µM*,-1
SMILES,HepG2 viability,DT40 TDP1 CPT,TGFb SMAD3 inh,TDP1 inh,DT40 TDP1 no CPT,IL1B secr inh
CN(C)c1ccc(/C=C2\SC(=O)N(CC(O)Cn3c4ccccc4c4ccccc43)C2=O)cc1 (stereo not given),-16%,u,-9%,5%,u,7
Cc1ccc2cc(CCNC(=O)c3ccc(C)c([N+](=O)[O-])c3)c(=O)[nH]c2c1,-6%,21µM*,0%,5%,u,-21
CCOC(=O)Cn1c(-c2ccccc2)nc2ccccc2c1=O,-20%,-11%,-3%,-2%,3%,18
O=C(c1ccc(-c2ccc(Cl)cc2)o1)N1CCN(c2ccc([N+](=O)[O-])cc2Cl)CC1,-48%,5.2µM*,u,3%,2.6µM*,0
CCOc1cc(/C=C\c2[nH]c(=O)[nH]c(=O)c2[N+](=O)[O-])ccc1OC(C)CC (stereo not given),-27%,-19%,76%,4%,-6%,-92*
COc1ccc(Cl)cc1NC(=O)Cn1c(=O)n(Cc2ccco2)c(=O)c2ccc(C(=O)NC3CCCC3)cc21,-2%,-8%,-3%,2%,-11%,x
Cc1nc([N+](=O)[O-])cn1CC(=O)c1ccc2c(c1)OCCO2,-9%,-15%,3%,x,-7%,x
CC(Nc1nc(Cl)nc2nc[nH]c12)c1ccccc1 (stereo not given),-34%,u,-13%,2%,u,x
Cn1c(=O)c2ncn(CC(=O)Nc3cccc(-c4nc5ccccc5s4)c3)c2n(C)c1=O,3%,15µM*,-2%,7%,15µM*,39
COc1cc(Cn2c3ccc(NC(=O)CCc4cccnc4)cc3c(=O)n2C)ccc1F,-15%,9.2µM*,-17%,x,u,0
CCOc1cc(N2CCOCC2)c(OCC)cc1NC(=O)CSc1ncccn1,10%,-23%,u,1%,u,31
CC(C)N(C(=O)Cn1cc(S(=O)(=O)Cc2ccc(Br)cc2)c2ccccc21)C(C)C,-5%,23µM*,0%,-3%,16µM*,x
CCCc1cc(-c2nc(N)ncc2-c2csc(C)n2)c(O)cc1OC,7%,u,5%,5%,u,-20
